High-throughput results from PubChem BioAssay.
Shiga inhibitor: inhibitors of Shiga toxin in Vero cells. 290,000 tested, 9.2% active. Vero cells, Shiga toxin protein synthesis inhibition reporter. inhibition, % at 38.7 µM; in the data active = inhibition mostly above about 28%, no sharp cut-off; inactive = mostly below about 43%; note: 0% is about no effect
AmpC inh no detg: inhibitors of E. coli AmpC beta-lactamase without detergent; Potency, µM (titrated, usually from 57.1 µM), for the others: at the top dose activity change, negative = inhibition, actives largely listed as inhibitors; P00811; AmpC nitrocefin hydrolysis, absorbance 480 nm, 0.0001% Triton; AID 485341; 330,000 tested, 0.52% active;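 note: potency is the fitted concentration of half-maximal effect; plate controls were no compound for no effect and no enzyme for full effect; nearly all actives have a fitted effect of over 20% in size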
Target sequence (P00811 whole entry, looked up): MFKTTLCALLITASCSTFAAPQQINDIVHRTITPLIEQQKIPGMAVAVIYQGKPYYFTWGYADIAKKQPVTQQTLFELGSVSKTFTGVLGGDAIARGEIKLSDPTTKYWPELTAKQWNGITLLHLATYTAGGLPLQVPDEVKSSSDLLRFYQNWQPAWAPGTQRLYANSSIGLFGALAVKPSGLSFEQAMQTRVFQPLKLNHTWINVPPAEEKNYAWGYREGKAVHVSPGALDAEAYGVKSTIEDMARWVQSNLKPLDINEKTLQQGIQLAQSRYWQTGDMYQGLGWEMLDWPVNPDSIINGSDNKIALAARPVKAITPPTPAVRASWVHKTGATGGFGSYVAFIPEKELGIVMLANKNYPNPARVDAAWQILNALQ
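20 mM phosphate pH 7.0 + 0.01% (detergent screen) or 0.0001% Triton X-100; 5.3 nM AmpC reagent; cpd preinc 15 min RT; nitrocefin (800 uM stock) to start; A480 q20 s × 4 min; Activity was normalised to no-enzyme and no-compound control wells.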
AmpC inh detg: inhibitors of E. coli AmpC beta-lactamase with detergent | P00811 | AmpC hydrolysis of nitrocefin, absorbance 480 nm, 0.01% Triton | Potency, µM (highest dose often 114 µM), for the others: top-dose activity change, negative = inhibition, most hits filed as inhibitors | 370,000 tested, 0.041% active | AID 485294;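 note: potency is the fitted concentration of half-maximal effect; 0% = no-compound wells and -100% = no-enzyme wells; nearly all actives have a fitted effect of over 25% in size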
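AmpC (5.3 nM in the dispensed reagent) in 20 mM phosphate pH 7.0 with 0.01% (detergent screen) or 0.0001% Triton X-100 was preincubated with compounds for 15 min at room temperature. Nitrocefin was then added from an 800 uM solution, and hydrolysis was followed at 480 nm.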
NS1 function inh: influenza NS1 inhibition; Potency, µM (doses to about 46.1 µM), for inactives: at the highest dose activity, positive = more growth; AID 2326; 270,000 tested, 0.4% active; calls by dose curve; note: potency is the fitted concentration of half-maximal effect; actives are rising curves; nearly all actives have a fitted effect of over 50% in size
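Compounds were scored for reversing the slow growth caused by influenza A NS1 in S. cerevisiae, measured by optical density at 600 nm. Assay medium contained 2% galactose at pH 6.0; NS1-free yeast of the same strain were the positive control.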
Cycloheximide cs: counter-screen hit for Shiga toxin inhibitors, cycloheximide; cell reporter, cycloheximide protein synthesis inhibition counterscreen; max response, %; AID 2314; 300,000 tested, 12% active; in the data active = max response mostly above about 13%, no sharp cut-off; inactive = mostly below about 14%; note: read at 38.3 µM for the half of the compounds with a filed dose; 0% is about no effect
An asterisk follows results filed as active; ? = inconclusive; . = no result given. This is one part of a sample in which hits are shown more often than they occur. Unless noted, calls come from the whole dose curve; as a rule, active = well fitted curve in the direction sought with a large enough effect; inconclusive = small, poorly fitted or top-dose-only effect, or another doubt; inactive = no such curve, though single readings can be large; an effect the other way counts as inactive or inconclusive.

SMILES	Shiga inhibitor	AmpC inh no detg	AmpC inh detg	NS1 function inh	Cycloheximide cs
CCOC(=O)Cn1ccc(NC(=O)c2ccc3c(c2)OCO3)n1	-10.0	-5.4%	3.5%	-17.3%	30.6*
COc1ccc(OCCCC(=O)OCC(=O)c2ccc3c(c2)NC(=O)CO3)cc1	.	-0.8%	-15.5%	.	.
CCOc1ccc2nc(N3CCCC(C(=O)NCCCN4CC(C)CC(C)C4)C3)sc2c1 (stereo not drawn)	23.1	16.1%	3.2%	-12.7%	31.7*
CCn1nccc1C(=O)Nc1cc(Cl)cc(Cl)c1	8.6	-2.9%	6.6%	-24.9%	6.7
COc1cccc2cc(C(=O)c3ccc([N+](=O)[O-])cc3)oc12	22.3	-30.1%	10.1%	?	22.6*
Cc1ccc(NC2=CC(=O)C(=O)c3ccccc32)c(C)c1	.	-14.4%	-6.4%	.	.
O=C(CSc1nc2c(sc3ccccc32)c(=O)n1CCCN1CCCC1)NCc1ccco1	-12.8	48.0%	-13.9%	.	-6.6
COc1ccc(-n2c(C)cc(C(=O)COC(=O)c3cc(NC(=O)c4cccs4)c(OC)c(OC)c3)c2C)cc1	16.7	-22.7%	-7.8%	15.7%	-1.5
COc1ccc(OC)c(C(=O)NC2CCSc3ccccc32)c1 (stereo not drawn)	-5.4	1.6%	2.2%	-26.5%	-1.6
c1ccc(-c2ccccc2OCCCN2CCOCC2)cc1	20.7	209.2%	1.5%	4.9%	27.7*
CCCCOC(=O)Nc1ccc(C(N)=O)cc1	75.5*	-7.8%	1.7%	-9.0%	37.3*
O=C(CSc1nnc(-c2ccncc2)n1-c1ccc(Cl)cc1)NCc1cccs1	-13.9	32.3%	-5.8%	-15.0%	-0.7
CN(Cc1ccccc1)C(=O)c1ccc2c(c1)OCO2	16.0	-17.4%	-0.1%	1.5%	15.0*
Cc1cccc(N=CC=C2OC(C)(C)C(C)(C)O2)c1	108.3*	65.5%	0.3%	-1.7%	36.0*
Cc1nn(C)cc1/C=N/O	-11.3	.	-2.5%	4.6%	-1.2
O=C(/C=C\c1ccc2c(c1)OCO2)NC1CC(=O)N(c2ccc(F)cc2)C1 (stereo not drawn)	.	.	1.8%	.	.
CS(=O)c1ccccc1COC(=O)Nc1ccc(Cl)cc1 (stereo not drawn)	35.8	6.31µM*	4.6%	4.9%	15.8*
Cc1ccc(SCC(=O)Nc2cccc(-c3nnc(-c4ccco4)o3)c2)cc1	56.4*	?	?	-12.7%	21.3*
COc1ccc(NC(=S)N/N=C/c2ccc(F)c(F)c2)cc1	41.1*	-42.8%	-7.2%	-43.8%	20.2*
COc1cccc(-c2nnc(N(C)C(=O)C3CCOC3)s2)c1 (stereo not drawn)	57.7*	122.4%	?	-18.1%	28.8*
Brc1ccc(Cn2c(-c3ccc(Br)o3)nc3ccccc32)o1	21.9	4.0%	?	-20.7%	18.3*
COc1ccc(-c2cc(CCCC(=O)NCc3ccccn3)no2)cc1	21.1	27.1%	0.0%	-8.1%	34.4*
c1ccc(Cc2nn3c(C4COc5ccccc5O4)nnc3s2)cc1 (stereo not drawn)	71.7*	16.1%	0.2%	-101.1%	33.2*
O=C(Nc1ccc2ccccc2c1)c1ccc(NS(=O)(=O)c2ccc(Br)s2)cc1	46.3*	-27.0%	?	3.7%	35.7*
CCOc1ccc2nc(NC(=O)C3CCCO3)sc2c1 (stereo not drawn)	23.6	77.2%	0.2%	-1.8%	0.9
SMILES	Shiga inhibitor	AmpC inh no detg	AmpC inh detg	NS1 function inh	Cycloheximide cs
Cc1ccc(/C=N/NC(=O)c2c[nH]c3ccccc23)o1	71.9*	-52.6%	-4.0%	0.4%	20.0*
Cc1noc(C)c1S(=O)(=O)Nc1ccc(C(=O)Nc2ccc(OC(F)(F)F)cc2)cc1	-5.3	-14.6%	-4.8%	23.8%	-10.6
CCOc1ccc(CNS(=O)(=O)c2ccc(-c3cc(C(F)(F)F)on3)s2)cc1	.	.	-3.1%	.	.
O=C(NC(=S)N1CCCc2ccccc21)c1ccccc1	68.7*	-17.9%	-0.2%	7.0%	24.7*
Cn1c(SCc2ccccn2)nnc1-c1cnccn1	57.1*	-6.9%	-12.1%	1.0%	37.7*
CCc1ccc(OC(C)C(=O)N(Cc2ccco2)C2CCS(=O)(=O)C2)cc1 (stereo not drawn)	23.9	32.6%	?	-9.2%	-1.7
Cc1cc(OCC(=O)Nc2ccc(N3CCN(C)CC3)cc2)ccc1Cl	76.9*	4.1%	-17.8%	2.5%	38.0*
CCN1CCN(c2cc3c(cc2F)c(=O)c(S(=O)(=O)c2ccc(OC)cc2)cn3CC)CC1	.	.	-3.0%	.	.
CSc1ccc(-c2nnn(CC(=O)NCc3ccccc3)n2)cc1	10.6	-13.8%	3.5%	7.5%	11.0*
O=C(CN1C(=O)NC2(CCc3ccccc32)C1=O)NCc1cccc(C(F)(F)F)c1 (stereo not drawn)	.	3.0%	.	.	.
O=C(COC(=O)c1ccccc1NCCO)Nc1cc(C(F)(F)F)ccc1N1CCOCC1	-2.5	124.5%	-1.4%	5.0%	-0.5
C/C(=N\NC(=O)C(O)c1ccccc1)c1ccc(Cl)s1 (stereo not drawn)	-9.2	-18.9%	-3.6%	-16.9%	-1.6
CCC1CCCCN1C(=O)CSc1nnc(-c2ccco2)o1 (stereo not drawn)	62.2*	-14.1%	7.1%	-0.7%	37.3*
Cc1ccc(Nc2nc(=O)c3cccnc3s2)cc1	71.7*	-9.7%	-8.4%	-62.2%	26.1*
O=C(c1cc(-c2ccc(Br)cc2)on1)N1CCCC1	118.1*	18.8%	-6.3%	-10.5%	33.1*
O=C(c1cc(COc2ccc(F)c(F)c2)on1)N1CCN(C2CCCCC2)C(=O)C1	58.6	126.8%	-0.4%	-40.8%	30.8*
c1cncc(CN=C2Nc3ccccc3CS2)c1	51.0	-22.0%	-11.4%	.	15.9
CN(Cc1cn(-c2ccccc2)nc1-c1cc2ccccc2o1)C(=O)CCC(=O)O	24.5	7.6%	-4.8%	.	10.5
CC(CN(C)Cc1ccccc1)OC(=O)c1ccc2c(c1)OCCO2 (stereo not drawn)	15.4	-2.6%	-7.9%	-0.2%	31.5*
CCCC(=O)NC(=S)Nc1cccc(NC(=O)c2ccc(Cl)cc2Cl)c1	10.3	-47.7%	-1.2%	7.8%	1.4
COc1ccc(NC(=O)NCCCN2CCc3ccccc3C2)cc1	9.7	-19.7%	?	?	-1.9
CCc1ccccc1NC(=O)CN(C)S(=O)(=O)c1cccc2nsnc12	.	.	0.7%	.	.
O=C(O)COc1ccccc1/C=N/NC(=O)COc1ccc(-c2ccccc2)cc1	-4.3	-31.4%	1.7%	15.8%	-1.7
Cc1cccc(N=C2NC(=O)/C(=C/C=C/c3ccco3)S2)c1C	15.6	31.6µM*	-2.8%	23.4%	9.6
COCCCNc1oc(/C=C/c2ccccc2)nc1C#N	73.7*	12.7%	-6.5%	-6.9%	35.0*
SMILES	Shiga inhibitor	AmpC inh no detg	AmpC inh detg	NS1 function inh	Cycloheximide cs
Cc1sc(NC(=O)C2=COCCO2)nc1-c1ccc(F)cc1	.	-0.2%	-4.8%	.	.
COC(=O)c1ccc(NC(=O)c2ccc(C)cc2)o1	48.5*	-18.6%	-11.3%	-48.8%	22.2*
CC(C)(C)NC(=O)CSc1nc(O)cc(=O)[nH]1	-10.0	-17.7%	-3.1%	12.3%	0.4
O=[N+]([O-])c1ccc(N2CCN(c3ccccc3O)CC2)c(Cl)c1	133.1*	-32.0%	-1.3%	?	47.7*
C/C(=N\NC(=O)c1c(Cl)c(C)nn1C)c1cccc(NC(=O)C2CCCC2)c1	37.6	94.8%	5.0%	-30.0%	14.3*
COC(=O)/C=c1\[nH]c2nnc(C)n2c1=O	-3.7	9.1%	1.4%	4.6%	1.2
